Results on 20 molecules are retold here after PubChem BioAssay (NCI).

Compounds without any hit were thinned out: in the full panel of roughly 79,000, 15% have a hit. Unmarked numbers belong to inactive results. Activity calls are given as the source filed them. Cut-off read from the data, not from the text of the source: active = growth inhibition above about 70%; inactive = the rest.

Experiment [1] can be described thus: NCI Yeast Anticancer Drug Screen. Data for the rad50 strain (AID 155).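 Note: 0% = growth of vehicle-only cultures of the same strain.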 As to conditions: S. cerevisiae rad50 strain growth inhibition; at 50.0 µM; stronger effect = higher value. The gist of the method:
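Vehicle-treated cultures provide the reference for the growth inhibition reported for compound-exposed, repair-deficient yeast.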

Experiment [2] in a line: NCI Yeast Anticancer Drug Screen. Data for the mec2-1 strain (AID 157). The following applies: S. cerevisiae mec2-1 strain, at 50.0 µM, stronger effect = higher value. The gist of the method: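 mec2-1 yeast strain, carrying an alteration in DNA damage repair or cell cycle control, was exposed to compounds; growth inhibition was measured relative to vehicle-treated controls.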
A short description of experiment [3]: NCI Yeast Anticancer Drug Screen. Data for the sgs1 mgt1 strain (AID 161).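 Note: 0% = growth of cultures given vehicle only.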 The following applies: S. cerevisiae sgs1 mgt1 strain, at 50.0 µM, stronger effect = higher value. In outline: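 Yeast cells carrying a defined DNA-repair defect were exposed to test compounds. Growth inhibition was measured relative to vehicle-treated controls.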
Experiment [4] in a line: NCI Yeast Anticancer Drug Screen. Data for the cln2 rad14 strain (AID 165).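 Note: 0% = growth equal to vehicle treated cultures.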 As to conditions: S. cerevisiae cln2 rad14 strain, at 50.0 µM, stronger effect = higher value. In outline:
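Yeast carrying cln2 and rad14 alterations (cell cycle control and DNA damage repair) were exposed to compounds. Growth inhibition was measured against vehicle-treated controls.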

A short description of experiment [5]: NCI Yeast Anticancer Drug Screen. Data for the bub3 strain (AID 167). The following applies: S. cerevisiae bub3 mutant strain, at 50.0 µM, stronger effect = higher value. The gist of the method: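 Mutant yeast screening strain plus compound; vehicle-treated cultures serve as the 0% inhibition reference.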
Experiment [6] in a line: NCI Yeast Anticancer Drug Screen. Data for the mlh1 rad18 strain (AID 175). As to conditions: S. cerevisiae mlh1 rad18 strain growth inhibition; at 50.0 µM; stronger effect = higher value. In outline:
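Growth inhibition of the yeast strain was measured after compound exposure and expressed relative to vehicle-treated controls. The strain carries defined defects in DNA damage repair.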

With `COc1ccc(-c2coc3c4c(c(CC=C(C)C)c(O)c3c2=O)OC(C)(C)C=C4)cc1OC`, the growth inhibition in experiment [1] is 29.9%; in experiment [2], 13.8%; in experiment [3] it was 10.9%; in experiment [4] it was 37.7%; in experiment [5], 4.1%; in experiment [6], 16.8%.
Regarding `COC(=O)N1C(c2ccccc2)C=CC(c2ccccc2)N1C(=O)OC` (stereo not given), the growth inhibition in experiment [1] was 12.7%; in experiment [2], 11.2%; in experiment [3] it was 10.2%; in experiment [4], 4.3%; in experiment [5] it was 17%; in experiment [6], 18.2%.
In the case of `Cn1c(=O)c(-c2ccccc2)c(O)c2ccccc21`, the growth inhibition in experiment [1] is 14.8%; in experiment [2], 12.4%; in experiment [3], -2.4%; in experiment [4], 27.4%; in experiment [5] it was -8.1%; in experiment [6], -20.4%.
With `CC(=O)OC12C(C)=C(C)C(=O)N1c1ccccc1N2C(C)=O` (stereo not given), the growth inhibition in experiment [1] was -20.8%; in experiment [2], 2.55%; in experiment [3], 6.7%; in experiment [4], 15.9%; in experiment [5] it was 6.15%; in experiment [6] it was 11.1%.
As to `COc1cc(/C=C/C(=O)O)cc(OC)c1OC`, the growth inhibition in experiment [1] was -4.95%; in experiment [2], -2.1%; in experiment [3] it was 12.9%; in experiment [4], 6.1%; in experiment [5], 11.2%; in experiment [6], 10.7%.
In the case of `Nc1ccc(-c2ccc(N=C(/C=N/O)NO)cc2)cc1`, the growth inhibition in experiment [1] is -7.05%; in experiment [2], -4.25%; in experiment [3], 2.4%; in experiment [4], -46%; in experiment [5], 12.2%; in experiment [6], -2.15%.
In the case of `Nc1ccc(Cl)c(Cl)c1Cl`, the growth inhibition in experiment [1] was 40.5%; in experiment [2] it was -6.2%; in experiment [3] it was 52%; in experiment [4] it was 31%; in experiment [5], 43.3%; in experiment [6], 35.7%.
In the case of `COC1=C(N)C(=O)c2ccc(-c3ccccn3)nc2C1=O`, the growth inhibition is 89.7% (active) in experiment [1]; 92.3% (active) in experiment [2]; 86.8% (active) in experiment [3]; 89.8% (active) in experiment [4]; 81.8% (active) in experiment [5]; 92.9% (active) in experiment [6].
In the case of `O=C1CCCc2cc3c(cc21)CC1(Cc2ccccc2C1)C3`, the growth inhibition in experiment [1] was -12.2%; in experiment [2] it was -27.8%; in experiment [3] it was 9.4%; in experiment [4], -6.4%; in experiment [5], 36.9%; in experiment [6], -14.7%.
For `CCn1c(=O)c(C#N)c2n(CC)c3ccccc3n2c1=O`, the growth inhibition in experiment [1] was 39.5%; in experiment [2] it was 13.8%; in experiment [3], 19.4%; in experiment [4] it was 10.2%; in experiment [5], 20.9%; in experiment [6], 30%.
For `O=C1CC2(CCCc3sccc32)C(=O)N1` (stereo not given), the growth inhibition was -11.2% in experiment [1]; -1.65% in experiment [2]; 1.55% in experiment [3]; -21.1% in experiment [4]; -5.6% in experiment [5]; -14.1% in experiment [6].
On to `O=C(O)C1C(Br)C(Br)C1C(=O)O` (stereo not given) (tested in a mixture with another compound), for which the growth inhibition is 0.25% in experiment [1]; -16.6% in experiment [2]; -12.2% in experiment [3]; -22.2% in experiment [4]; -15.3% in experiment [5]; -19.3% in experiment [6].
Regarding `COc1ccc2c(c1)C(=O)C1CC(=O)CCC21` (stereo not given), the growth inhibition in experiment [1] was -6.45%; in experiment [2], -10.4%; in experiment [3] it was -8.9%; in experiment [4] it was -21.8%; in experiment [5], -30.6%; in experiment [6], -8.9%.
Regarding `NC(=O)C(=O)C1CCC2=C(Sc3ccccc3N2)C1=O` (stereo not given), the growth inhibition in experiment [1] is 39.5%; in experiment [2], -5.4%; in experiment [3] it was -6.35%; in experiment [4] it was 30.1%; in experiment [5] it was 34%; in experiment [6], 4.5%.
As for `Nc1nc2c3nc(Nc4ccccc4)sc3nc(=O)n2c2sc(Nc3ccccc3)nc12`, the growth inhibition in experiment [1] was 1.85%; in experiment [2], 1.65%; in experiment [3], 2.75%; in experiment [4] it was -4.15%; in experiment [5], -20.3%; in experiment [6], 2.6%.
In the case of `COc1cc(C)c2c([N+](=O)[O-])cc([N+](=O)[O-])c(OC)c2n1`, the growth inhibition in experiment [1] is 12%; in experiment [2], 17.9%; in experiment [3], 4%; in experiment [4], 3.85%; in experiment [5], -10.2%; in experiment [6] it was 7.05%.
Regarding `N#Cc1cc2ccccc2c2ccccc12`, the growth inhibition in experiment [1] is 8.6%; in experiment [2] it was -4.15%; in experiment [3], 5.85%; in experiment [4], 12.3%; in experiment [5] it was -11.2%; in experiment [6], 18.4%.
Consider `CN(C)CCNC(=O)C(C)(C)Oc1ccc(C(=O)c2ccc(Cl)cc2)cc1Cl`, for which the growth inhibition in experiment [1] was -1.55%; in experiment [2], 6.1%; in experiment [3] it was -18.1%; in experiment [4], -21.6%; in experiment [5], -30.8%; in experiment [6], 40.2%.
As to `CC(=O)ONc1nc(C)c(CCC2OCCO2)c(SC(=N)N)n1`, the growth inhibition in experiment [1] is 28.9%; in experiment [2], 27.2%; in experiment [3], 30%; in experiment [4], 14.9%; in experiment [5], -1.7%; in experiment [6], 38.2%.
Turning to `CN(NC(=O)/C(=C\c1ccccc1Cl)NC(=O)c1ccccc1)c1cn[nH]c(=O)c1Cl`, the growth inhibition was -13.2% in experiment [1]; -11.8% in experiment [2]; -16.4% in experiment [3]; 9.1% in experiment [4]; -3.75% in experiment [5]; -6.85% in experiment [6].
